Structures are written as SMILES. Hit rate of the full screen: of about 200,000 compounds, about 18,000 (9%) were called active. This is one part of a sample in which actives are shown more often than they occur. No stated cut-off is given here; in the data, active means inhibition above about 50%; inactive means the rest.

As usually defined, the inhibition is the change of the read-out against control, counted positive when it falls.

A short description of the assay: antileishmanial activity against promastigotes – primary screen (AID 1063).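 Further: promastigotes grown with compound for 44 hours at 28 °C.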 The conditions noted are these: Leishmania major promastigotes, resazurin fluorescence viability; at 10 µM; active compounds read high. A general note: Alamar Blue is a resazurin reagent that responds to reducing activity.
Consider `O=C(CCC(=O)N1CCCC1)Nc1ccc([N+](=O)[O-])cc1`, for which the inhibition was -1.46% (inactive).

Turning to `CC(=O)NC1(c2ccc(F)cc2)CCN(C(=O)c2c(F)cccc2F)CC1`, the inhibition was -1.81% (inactive).

Turning to `O=C(CN1CCCCCC1)N1c2ccccc2Sc2ccc(C(F)(F)F)cc21`, the inhibition was 46% (inactive).

In the case of `Cc1cccc(N2CCN(c3ccc(C(N)=O)cc3[N+](=O)[O-])CC2)c1C`, the inhibition is 2.25% (inactive).

As for `Cc1ccc(NC(=O)c2oc(=O)c3ccccc3c2-c2ccccc2)c(C)c1`, the inhibition was 55.8% (active).

Turning to `COc1cccc(NC(=O)c2ccc(Cn3cc([N+](=O)[O-])cn3)o2)c1`, the inhibition was 47.4% (inactive).

In the case of `COc1ccc(C(=O)Nc2ccc(S(=O)(=O)NC(C)C)cc2)cc1`, the inhibition is -3.72% (inactive).

Take `CC1CN(c2nc(-c3ccccc3)nnc2-c2ccccc2)CC(C)O1` (stereo not drawn): the inhibition was 5.94% (inactive).

`O=C(CC1CCCCC1)NCc1ccco1`: the inhibition is -0.08% (inactive).

In the case of `CCc1ccc(C(=O)OCC(=O)NCC(F)(F)F)cc1`, the inhibition was 4.83% (inactive).

In the case of `CCN(CC)C(=O)Cn1cc(S(=O)(=O)CC(=O)NCc2ccc3c(c2)OCO3)c2ccccc21`, the inhibition was -2.2% (inactive).

Take `COc1ccc(NC(=S)NCc2cccs2)c(OC)c1`: the inhibition is 53.3% (active).

Turning to `CCN(CC)CCCSc1nc2ccccc2s1`, the inhibition was 70.2% (active).

Turning to `CC(=O)c1sc(NC(=O)CCCOc2ccccc2C)nc1C`, the inhibition was -7.25% (inactive).

As for `O=C(NCCCn1ccnc1)c1cc(-c2ccccc2)on1`, the inhibition is 2.53% (inactive).

With `CC1=CC=CC2=N/C(=N\S(=O)(=O)c3ccc(F)cc3F)c3ccccc3CN12`, the inhibition is 2.41% (inactive).

As to `CNC(=S)N1N=C(c2ccccc2)CC1c1ccc(Br)cc1` (stereo not drawn), the inhibition is 99.3% (active).

As to `Nc1nnnn1CC(=O)N/N=C/c1ccc(-c2cccc(Cl)c2)o1`, the inhibition is -9.69% (inactive).

For `Cc1ccccc1N/C(SCc1ccc(Cl)cc1)=C(/C#N)C(N)=O`, the inhibition is 25.8% (inactive).

Turning to `Cn1c(N)c(C(=O)COC(=O)c2ccccc2NCc2ccco2)c(=O)n(C)c1=O`, the inhibition is -3.53% (inactive).

With `Cc1ccc(S(=O)(=O)N2CCOCC2)cc1NC(=O)CSc1nnc(N)s1`, the inhibition was -4.64% (inactive).

For the compound `Cc1ccnc(SCC(N)=O)n1`, the inhibition was -7.56% (inactive).

As to `Cn1c(SCC(=O)NC2CCCCC2)nnc1-c1ccc(N)cc1`, the inhibition is -1.08% (inactive).

Turning to `O=C(NNc1ncnc2c1cnn2-c1ccccc1)c1ccco1`, the inhibition was -5.13% (inactive).

Take `O=C(O)CC/C(=N\NC(=O)c1ccc(F)cc1)c1ccc(Br)cc1`: the inhibition is -8.88% (inactive).

With `C=CCOc1ccc(Cl)cc1CNCCCN1CCOCC1`, the inhibition is 69.1% (active).

For the compound `Cc1ccc(-c2nnn(CC(=O)N(Cc3ccco3)C(C(=O)NC(C)(C)C)c3ccncc3)n2)o1` (stereo not drawn), the inhibition was 4.2% (inactive).

`O=C(CN(CC1CCCO1)C(=O)CNS(=O)(=O)c1ccc(F)cc1)NCc1ccco1` (stereo not drawn): the inhibition was -10% (inactive).

As to `COc1ccccc1C(=O)N1CC2(C)CC1CC(C)(C)C2` (stereo not drawn), the inhibition is -5.56% (inactive).

Regarding `O=C1N/C(=N\N=C\c2ccco2)SC1Cc1ccc(F)cc1` (stereo not drawn), the inhibition is -16.9% (inactive).

In the case of `O=C(COC(=O)c1ccncc1)c1ccccc1`, the inhibition is -4.89% (inactive).

For `CCOC(=O)C1=C(c2ccc(OC)cc2)C(=O)c2ccccc2C1=O`, the inhibition is 101% (active).

On to `O=C(CCc1n[nH]c(=O)[nH]c1=O)N/N=C/c1ccc(Br)o1`, for which the inhibition is 0.7% (inactive).

On to `CCN1CCN(C(=O)CN(C)S(=O)(=O)c2ccc3ccccc3c2)CC1`, for which the inhibition was 0.63% (inactive).

As for `O=C(CSCc1ccc(Br)cc1)Nc1ccc(S(=O)(=O)N2CCCCCC2)cc1`, the inhibition is 6.78% (inactive).

`O=c1c2cc3c(=O)n(CC4CCCO4)c(=O)c3cc2c(=O)n1CC1CCCO1` (stereo not drawn): the inhibition was -5.65% (inactive).

`Cn1c(=O)c2c(nc(CN3CCOCC3)n2Cc2ccccc2)n(C)c1=O`: the inhibition was -4.56% (inactive).

For `CC(CN1CCCCC1)OC(=O)c1ccccc1Cl` (stereo not drawn), the inhibition is -4.92% (inactive).

For `COc1ccc(OC)c(C(c2nnnn2C(C)(C)C)N2CCc3ccccc3C2)c1` (stereo not drawn), the inhibition is 88.9% (active).

For `O=C(N/N=C/c1ccc([N+](=O)[O-])cc1)c1c[nH]c2ccccc12`, the inhibition is 2.8% (inactive).

In the case of `O=C1/C(=C\c2ccccc2Cl)SC(=S)N1CCC(=O)N1CCCc2ccccc21`, the inhibition is 97.9% (active).

In the case of `Cc1ccc(S(=O)(=O)Cc2cc(-c3ccc(Cl)cc3)no2)cc1`, the inhibition is -0.46% (inactive).

With `Cc1cccc(Oc2c([N+](=O)[O-])c(=O)n(C)c3ccccc23)c1`, the inhibition is -3.73% (inactive).

For the compound `Cc1ccsc1C1C(C#N)=C(N)OC2=C1C(=O)CC(C)C2` (stereo not drawn), the inhibition is 5.83% (inactive).

Turning to `COc1ccc(Cl)cc1N(CC(=O)N1CCCCC1)S(C)(=O)=O`, the inhibition is -4.47% (inactive).

For the compound `Cc1cccc(NS(=O)(=O)c2ccc(C)c(C(N)=O)c2)c1`, the inhibition is -3.69% (inactive).

As for `Cc1cc(C(=O)NNC(=O)CCC2CCCCC2)c(C)o1`, the inhibition was -8.93% (inactive).

Consider `CCOC(=O)C1CCN(S(=O)(=O)c2cc(F)ccc2OC)CC1`, for which the inhibition is 6.21% (inactive).

As for `O=C(COC(=O)/C=C/c1cccc(Cl)c1)NCCc1ccccc1`, the inhibition is 53.4% (active).

Regarding `CCOc1ccccc1Nc1nnc(SCC(=O)Nc2cc(C)on2)s1`, the inhibition is 4.84% (inactive).

As for `CNC(=O)COc1ccc(S(=O)(=O)Nc2ccccc2)cc1`, the inhibition was -0.21% (inactive).

For the compound `O=C(Nc1cccc([N+](=O)[O-])c1)Nc1ccc(Cl)cn1`, the inhibition was -0.05% (inactive).

With `CCn1c(SCC(=O)N(C)C2CCS(=O)(=O)C2)nnc1-c1cccs1` (stereo not drawn), the inhibition is -1.56% (inactive).

`Cc1ccc(-n2c(N)c(C(=O)N3CCOCC3)sc2=S)c(C)c1`: the inhibition was 6.62% (inactive).

In the case of `Cc1ccc(NC(=O)Cn2cccc2C2=NC(c3ccccc3)CO2)c(C)c1` (stereo not drawn), the inhibition is 77.4% (active).

Regarding `COc1ccc(NC(=O)CCNS(=O)(=O)c2ccc3c(c2)c(=O)n(C)c(=O)n3C)cc1OC`, the inhibition is -8.95% (inactive).

Turning to `O=c1c2ccccc2nc(CSc2nnnn2-c2ccccc2)n1-c1ccccc1`, the inhibition was -5.4% (inactive).

For `COc1ccc(C(=O)NC(Cc2ccc(OC(=O)c3ccc(OC)cc3)cc2)C(=O)O)cc1` (stereo not drawn), the inhibition is -3.89% (inactive).

Source of the values: PubChem BioAssay AID1063 (University of Pittsburgh Molecular Library Screening Center, 2008).
